IL1B secr inh: blocks inflammasome-driven IL-1 beta release. THP-1 LPS/ATP IL-1B secretion, AlphaLISA, 16 h; active compounds read low. activity change, % at 57.5 µM. 4.7% of 360,000 active; in the data active = activity change below about -50%; inconclusive = mostly about -30% to -49%
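THP-1 cells pretreated 1 hr with compounds (up to 57.5 uM final), then stimulated with LPS (250 ng/mL final) plus ATP (1.25 mM final); secreted IL-1B measured by AlphaLISA after 16 hr, decreased signal indicating inhibition.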
VP16 counter: counter-screen for ROR gamma inhibitors: Gal4-VP16 reporter; 3.5% of 310,000 active; Potency, µM (titrated, usually from 53.6 µM), for the others: at the highest dose activity, negative = inhibition, actives largely listed as inhibitors; Drosophila S2 Gal4-VP16 UAS-luciferase, luminescence, 20 h;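 note: Gal4-VP16 expression switched on by copper sulfate through the metallothionein promoter; potency is the fitted concentration of half-maximal effect; nearly all actives have a fitted effect of over 50% in size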
TDP1 cell noCPT: qHTS for Inhibitors of human tyrosyl-DNA phosphodiesterase 1 (TDP1): qHTS in cells in absence of CPT; Potency, µM (series often up to 46.2 µM), for the others: at the top dose activity change, negative = growth inhibition, usual class: inhibitors; 15% of 420,000 active; DT40 Tdp1-/- hTDP1 cells, no CPT, ATP luminescence, 48 h; AID 686978, 2013; note: potency is the fitted concentration of half-maximal effect; nearly all actives have a fitted effect of over 55% in size
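Chicken DT40 Tdp1-/- cells complemented with human TDP1, screened without camptothecin (DMSO vehicle only), 400 cells/well. Compounds pin-transferred, cells incubated at 37 °C for at least 48 hr. Growth read as ATP-dependent luminescence (CellTiter-Glo, 30 min at RT).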
ELG1 DNA repair: blocks ELG1-dependent DNA repair in HEK293T cells. HEK293T ELG1-luciferase reporter, luminescence, 16 h; DNA damage induced by 5-fluorouridine. Potency, µM (series often up to 46.1 µM), without a hit: at the top dose activity change, negative = inhibition, hits mostly inhibitors. 2.3% of 330,000 active; note: potency is the fitted concentration of half-maximal effect; nearly all actives have a fitted effect of over 55% in size
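Luminescence from the luciferase reporter, measured 30 min after ONE-Glo reagent at room temperature, was the read-out. Beforehand, 2,000 cells per well were exposed for 16 hr at 37 °C to 5-fluorouridine together with compound or vehicle.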
DT40 TDP1 CPT: growth inhibition of DT40 Tdp1-/-;hTDP1 cells with camptothecin (screen for TDP1 inhibitors). chicken DT40 Tdp1-/-;hTDP1 cells + 20 nM CPT, ATP luminescence, 48 h. Potency, µM (titrated, usually from 46.2 µM), for the others: at the highest dose activity change, negative = growth inhibition, most hits filed as inhibitors. 12% of 420,000 active. AID 686979; note: potency is the fitted concentration of half-maximal effect; nearly all actives have a fitted effect of over 55% in size
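Chicken DT40 Tdp1-/- cells complemented with human TDP1, 400 cells/well, exposed to compounds plus 20 nM camptothecin for at least 48 h at 37 C; viability read as ATP content by CellTiter-Glo luminescence.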
RORg inh: ROR gamma (mouse) transcription inhibition; Drosophila S2 Gal4-RORgamma UAS-luciferase reporter, 20 h; Potency, µM (series often up to 53.6 µM), inactives show top-dose activity change, negative = inhibition, most hits filed as inhibitors; 5.4% of 310,000 active; AID 2551; note: potency is the fitted concentration of half-maximal effect; nearly all actives have a fitted effect of over 60% in size
Target sequence (P51450 whole entry, looked up, the tested form may be a part): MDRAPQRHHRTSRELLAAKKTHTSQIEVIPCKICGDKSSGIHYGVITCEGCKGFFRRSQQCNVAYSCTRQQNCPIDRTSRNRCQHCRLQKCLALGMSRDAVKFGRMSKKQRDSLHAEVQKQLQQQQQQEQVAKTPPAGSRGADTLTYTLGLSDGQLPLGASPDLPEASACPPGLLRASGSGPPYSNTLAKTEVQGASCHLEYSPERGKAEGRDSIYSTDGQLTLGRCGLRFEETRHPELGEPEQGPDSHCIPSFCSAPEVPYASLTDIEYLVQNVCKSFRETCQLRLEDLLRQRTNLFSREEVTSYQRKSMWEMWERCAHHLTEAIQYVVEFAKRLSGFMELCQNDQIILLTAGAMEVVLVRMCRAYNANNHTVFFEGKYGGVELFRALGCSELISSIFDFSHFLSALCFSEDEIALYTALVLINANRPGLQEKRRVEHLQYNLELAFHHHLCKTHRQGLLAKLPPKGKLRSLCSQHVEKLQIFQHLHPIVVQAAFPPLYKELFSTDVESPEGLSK
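Luminescence from a UAS-regulated Photinus luciferase reporter in stably transfected Drosophila Schneider cells is measured; decreased signal marks ROR gamma inhibition. Fusion expression is induced by 700 uM copper sulfate for 20 hr.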
* = called active by the depositor; u = inconclusive; x = no result given; [ ] = remark or other dose. Sampled rows, rich in hits. Any-hit rate of the full collection: about 21%. Unless noted, calls come from the whole dose curve; as a rule, active = well fitted curve in the direction sought with a large enough effect; inconclusive = small, poorly fitted or top-dose-only effect, or another doubt; inactive = no such curve, though single readings can be large; an effect the other way counts as inactive or inconclusive. % is set by controls: 0 for no effect and ±100 for the full control effect.

SMILES	IL1B secr inh	VP16 counter	TDP1 cell noCPT	ELG1 DNA repair	DT40 TDP1 CPT	RORg inh
CC(=O)N(C)c1ccc(N=NC2C(=O)N(C(N)=S)N=C2C)cc1 (stereo not given)	-2	2µM*	-5%	u	-18%	1µM*
Oc1ccc(NC(=S)N=Nc2c(O)[nH]c3ccc(Br)cc23)cc1	-64*	u	23µM*	16µM*	-78%	10µM*
O=C1CCc2cc(S(=O)(=O)NC3CCCCC3)ccc2N1	13	x	-11%	27%	7%	x
COc1cccc(Cn2c(CNS(=O)(=O)c3ccc(F)c(Cl)c3)nc3cccnc32)c1	x	x	10µM*	x	u	x
O=C(COC(=O)c1cc(=O)c2ccccc2o1)NCc1ccc(Cl)cc1	12	x	-9%	x	3%	x
CCN(CC)C(=O)c1csc(COCCO)n1	0	x	-17%	x	-34%	x
CC(C)(C)OC(=O)N(CCc1ccccc1)Cc1cccc(OCc2cccc(NC(=O)C3CCCC3)c2)c1	24	x	u	x	u	x
COc1ccc(C2/C=C\CN(C(=O)OCC3c4ccccc4-c4ccccc43)CC(=O)N2Cc2cccc(F)c2)cc1 (stereo not given)	2	-9%[40.7 µM]	23µM*	-7%	u	-24%[40.7 µM]
O=C(NNC1CC(c2ccccc2)=NN1C(=O)c1ccccc1)c1ccccc1 (stereo not given)	-7	-4%[10 µM]	23µM*	0%	26µM*	26%
Cc1ccc(NC(=S)NC(=O)C2CCCCC2)c(Br)c1	46	x	15µM*	u	u	x
NC1=NC[C@H](CC2CCCCC2)N1CCc1cc(C(F)(F)F)cc(C(F)(F)F)c1	-27	0%	7.3µM*	2%	5.8µM*	1%
CC(=O)N[C@@H]1C=C[C@@H](CC(=O)NCc2ccc(Cl)cc2)O[C@@H]1CO	40	x	-5%	x	-21%	x
COC(=O)c1cc(C(=O)c2ccc(Cl)cc2)n2c(=O)/c(=C\N(C)C)sc12	30	8%	-12%	-19%	u	14%
O=C(O)c1ccc(Nc2nc(-c3cccnc3)nc3ccccc23)cc1	x	-3%	x	7%	x	-7%
CC(C)(C)NC(=O)C(c1ccnc2ccccc12)n1c(=O)c(-c2ccccc2)nc2ccccc21 (stereo not given)	12	x	-24%	x	-27%	x
COc1ccc(NC(=O)c2nc[nH]c2C(=O)N[C@@H](CC(C)C)C(=O)OC(C)(C)C)cc1	-26	16µM*	u	u	u	5.6µM*
Cc1ccc(-c2nc3sc(CCNC(=O)c4ccc(Br)o4)c(C)n3n2)cc1	x	x	29µM*	x	u	x
Cc1ccc(CNC(=O)c2ccc(N3CCC4(CC3)CC(c3ccccc3)=NO4)c(NC(=O)c3ccccc3)c2)cc1	-21	x	-21%	-14%	-36%	x
O=C(c1[nH]c(C(F)(F)F)nc1-c1ccccc1)N1CCN(C/C=C/c2ccccc2)CC1	-7	x	-18%	x	5%	x
O=C(Nc1cccnc1)c1cc(-c2cccc(Br)c2)nc2ccccc12	1	-16%	16µM*	u	u	34%
CC1(C)CC(C(=O)Nc2ccccc2)C(=O)O1 (stereo not given)	-11	x	-18%	x	16%	x
COc1ncc2nc(-c3ccc(F)cc3)c(=O)n(Cc3ccc(F)cc3)c2n1	x	-15%	-7%	x	1%	-34%
COc1ccccc1NS(=O)(=O)c1cc(C(=O)NC2CC(C)(C)NC(C)(C)C2)ccc1Cl	u	x	3%	x	-15%	x
O=C(Oc1c(CN2CCOCC2)cc(Cl)c2cccnc12)c1ccccc1	u	5µM*	u	23µM*	u	1.8µM*
COc1ccc(CNC(=O)C2CCCN(c3nnc(C)c4c(C)n(-c5ccc(C)cc5)nc34)C2)cc1 (stereo not given)	x	x	21µM*	x	13µM*	x
SMILES	IL1B secr inh	VP16 counter	TDP1 cell noCPT	ELG1 DNA repair	DT40 TDP1 CPT	RORg inh
COc1cccc(CNC(=O)Cc2c(C)c3ccc(OC)c(C)c3oc2=O)c1	x	x	-3%	x	1%	x
COc1ccc(OC)c(NC(=S)NN2CCOCC2)c1	6	-8%[0.365 µM]	-9%	-22%	-19%	28µM*
COc1cc2nc(SCC(=O)Nc3ccccc3C)n3nc(CCn4c(C)nc5ccccc54)nc3c2cc1OC	x	x	3.3µM*	x	2.9µM*	x
Cc1ccc(S(=O)(=O)c2nc(S(=O)(=O)c3ccc(C)cc3)c(N3CCN(CCO)CC3)s2)cc1	-68*	-1%	u	u	23µM*	-1%
COc1cccc(NC(=O)CN(C)C(=O)c2cn(-c3ccccc3)nc2-c2cccnc2)c1	0	x	u	u	u	x
C=CCN1CCN(C(c2ccccc2OC)c2nnnn2C(C)(C)C)CC1 (stereo not given)	19	-4%	-3%	9%	2%	4%
CCOc1ccc(-n2ccnc(SCC(=O)Nc3ccc(OC)cc3OC)c2=O)cc1	-10	x	23µM*	u	21µM*	x
Cc1cc(NC(=O)COC(=O)c2oc3c(ccc4ccccc43)c2C)no1	13	11µM*	16µM*	u	u	u
COc1ccc2nc3c(c([Si](C)(C)C(C)(C)C)c2c1)Cn1c-3cccc1=O	x	11µM*	x	x	x	13µM*
O=C(Nc1cccc([N+](=O)[O-])c1)C1COc2ccccc2O1 (stereo not given)	-7	u	u	12%	-12%	22%
Cc1ccc(NC(=O)c2cc(=O)c3ccccc3o2)cc1S(=O)(=O)N1CCCCC1	u	-11%	21µM*	16µM*	u	44%
CCc1ccc(C2C(C#N)=C(N)C(C#N)(C#N)C3=CCC(C(C)(C)C)CC32)cc1 (stereo not given)	-58*	u	15µM*	-14%	u	u
CCC(NC(=O)Nc1cc(OC)ccc1OC)c1c(-n2cccc2)sc2c1CCN(CC)C2 (stereo not given)	x	x	23µM*	x	u	x
Cc1ccc(SCC(c2ccccc2)N2CCN(CC(C)C)CCC2=O)cc1 (stereo not given)	x	-15%	x	x	x	22%
C/C(CC(=O)NC12CC3CC(CC(C3)C1)C2)=N\NC(=O)c1cnccn1	26	u	0%	24%	1%	13µM*
O=S(=O)(NCCc1ccccn1)c1ccc(F)c(F)c1	0	-2%	10%	-5%	-11%	10%
CCC(C)c1ccccc1NC(=O)COC(=O)c1ccc2[nH]c3c(c2c1)CCCC3 (stereo not given)	-11	20µM*	18µM*	21µM*	16µM*	6%
